Measured values taken from the supplement of paper PMC3334620.
Whole data set: some 33,000 sequences, median “E-score (-0.5 to 0.5)” near -0.016, cut for the highest 2% near 0.31. The list comes from a sample in which the highest values are over-represented; it also holds similar and randomly drawn sequences.

target: Cst6 (UniProt P40535); experiment: PBM E-score (8-mer binding enrichment) (E-score (-0.5 to 0.5)); higher = stronger / more preferred TF binding; conditions: protein concentration: 200 nM; construct: GST-DNA-binding domain
Procedure: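 Universal 'all 10-mer' protein binding microarrays (Agilent AMADID 015681) probed with GST-tagged S. cerevisiae TFs (full-length or DBD) made by in vitro transcription/translation (PURExpress), about 100-200 nM. Bound TF was detected with fluorescent anti-GST. Each ungapped 8-mer (which stands for itself and its reverse complement) is scored by the PBM enrichment score (E-score), a modified Wilcoxon-Mann-Whitney statistic from -0.5 to +0.5, computed with the Universal PBM Analysis Suite. Scale: above 0.35 generally sequence-specific binding.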

Chain of UniProt P40535 (P40535 whole entry, the tested form may be a part): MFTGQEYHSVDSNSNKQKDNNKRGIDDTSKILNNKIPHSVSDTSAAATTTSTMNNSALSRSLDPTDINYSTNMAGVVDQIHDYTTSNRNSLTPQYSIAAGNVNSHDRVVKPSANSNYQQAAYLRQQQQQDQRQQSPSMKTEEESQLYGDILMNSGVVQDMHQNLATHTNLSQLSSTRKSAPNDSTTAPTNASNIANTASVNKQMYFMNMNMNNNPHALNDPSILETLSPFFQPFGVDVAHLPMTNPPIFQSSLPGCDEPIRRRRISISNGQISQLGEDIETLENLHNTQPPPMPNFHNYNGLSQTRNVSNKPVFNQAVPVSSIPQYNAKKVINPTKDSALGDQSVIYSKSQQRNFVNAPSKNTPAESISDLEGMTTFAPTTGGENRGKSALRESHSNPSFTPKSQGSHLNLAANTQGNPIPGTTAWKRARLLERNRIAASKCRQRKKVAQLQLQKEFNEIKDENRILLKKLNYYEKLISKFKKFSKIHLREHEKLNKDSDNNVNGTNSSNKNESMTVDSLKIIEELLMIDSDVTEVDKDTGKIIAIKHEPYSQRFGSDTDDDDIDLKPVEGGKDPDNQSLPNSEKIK

Sequence	PBM E-score
ACTGACGG	0.105
AAATTATC	0.308
AGGTCATC	0.231
ACCAGGTC	-0.218
GATGATGC	0.328
ACAGATCC	0.0419
TCTTCACA	0.113
ACTGGGGG	-0.426
AAGGCGTA	0.0577
GAGGATTA	-0.125
AATTAATT	0.311
CCATGACA	0.271
ATCATAAA	0.195
CTTTAATA	0.201
ATGTAATC	0.299
CTTAGCAA	-0.0618
AGACGCAA	0.0971
ATTTGTGA	0.146
CGATGCAA	-0.0639
AATTGGCG	0.198
ATGGCCCA	-0.0308
AATTACCG	0.196
ACAGGAAG	-0.0175
CCTAGCGA	-0.296
CATCGTAG	0.00214

Sequence	PBM E-score
TCCGTAAA	-0.0237
AGCTGACG	0.359
CATCATCC	0.345
ACGTCATG	0.495
TAGCAGAA	0.107
CCATTACA	0.225
AGGTCACG	0.0374
CATCCAGC	-0.0585
CCTCATAG	0.0666
AGACATCC	-0.211
GTCATCCA	0.383
AAGTCATG	0.185
TAACGAAA	0.27
CTATTAAA	0.192
ACGGCGGG	0.108
AATACGTA	0.344
ACGCCGCA	0.336
ACATCAGG	0.163
AGAAAATG	0.0622
AGTTGACG	0.324
GACAGAAC	0.0521
ATGTATGA	0.336
TATCGTCA	0.397
AGGAGCGG	-0.207
CGGTGACG	0.476

Sequence	PBM E-score
ATAACGAA	0.217
AACAATAC	0.156
CGATATCA	0.145
GACGTCCC	0.016
AGAAAAGG	0.0591
AGGTCATA	0.168
CACGCTAC	-0.134
ACGTATGC	0.32
ATACAGCC	-0.059
GAGTCATA	0.144
AGGCGCGA	0.205
GCGGCGCA	0.197
TGGGGAAA	0.0662
TCGCGTAA	0.314
ACACGGCA	0.282
AAATGGCG	0.142
CCTCAACG	-0.102
CTGACGGC	0.111
GACGACGC	0.074
CTTGTTAC	0.0412
AAGGGACT	-0.229
CCGGTGAG	-0.116
CCGCGTCC	0.099
CTTTCTGC	0.0175
GGTGATTA	0.206

Sequence	PBM E-score
GACGCCGC	0.271
ACACGTCA	0.481
AGGCGGCG	0.204
AGCTTCGC	-0.134
CGGATGAG	-0.135
ACGGCGCT	0.251
CGCTTCGC	-0.0922
CCATGGCG	0.102
CCTACGTC	0.305
GGCCTGAA	-0.122
ACGCCACG	0.0785
AATCGTCC	-0.00977
CGCGGCGC	0.372
GGAGACGA	-0.0641
CTGTCACA	0.0581
AGGCTAAC	-0.114
TGACGAAA	0.477
CAACCAAG	0.0364
CTCGCATC	0.00499
AAACGCCG	0.36
ACGTGCAG	0.0472
ACTACACA	0.17
GCGTCACC	0.448
ACAAGAAA	0.237
ATTGGCGC	0.0493

Sequence	PBM E-score
CCCAGTAC	-0.202
AGGGGGTA	-0.392
TTTATAAA	0.359
CGTCATCC	0.473
GATGGCCC	-0.106
CTGACGGA	0.165
CGATACTA	0.1
GCTAGTAA	0.0344
ATCGTCAG	0.131
ACAACCAT	0.325
GGGAAGAA	-0.0773
GATCATCC	-0.0712
CCAAACCC	-0.126
CGGACGTC	0.252
ATATGACA	0.304
ATCTGGGA	-0.197
ATTTCCAG	0.0306
ACCTAGGG	-0.159
GTGCGGCA	0.311
CATCACCC	0.308
ATGAAATA	0.283
ATGTTGAA	0.104
AGCCGATA	-0.0664
AGGGCACC	-0.282
AGATGACA	0.283

Sequence	PBM E-score
CACGCCCA	-0.21
AACTAAGG	0.0828
GGTCACAA	-0.0375
GGGTCATA	-0.0664
GCGTGACA	0.255
CGTCAACA	0.407
AGCCTGAA	-0.0532
CTCGCTAA	0.0589
GCAACCCA	-0.0438
CGGACGCA	-0.0966
GCCGTGAC	0.341
ACCTTGTA	0.0757
ATCCATTG	0.0328
ATTACAAC	0.226
TACGAAAA	0.233
CGGCATAA	0.135
GACATCAA	0.327
ACGTCACT	0.495
TACGTCCA	0.0953
CATACGCA	0.147
AGTGACAC	0.274
CACTGACG	0.371
GTATTGAC	0.148
GTATGACA	0.323
GTAATGAA	0.268

Sequence	PBM E-score
ATGTCTTC	-0.153
CAACTTCG	0.0207
CATCGTCA	0.372
ACGTTACC	0.179
AATAATCA	0.209
ACGCCAAT	0.223
AAGACGGA	0.00374
GCAAATGC	0.0351
GACTATCA	-0.104
ATGACGTC	0.497
TCTGGCCA	-0.0762
AACGTACC	-0.185
ACGTTATC	0.269
CTCGTCAC	0.349
GACGTTAA	0.32
CTCGAAAC	0.0781
CAAAAATG	0.133
ATTCTGAC	0.181
CCACGTCG	-0.196
AAACGTAT	0.276
CACGGCAA	0.302
AGTCAAAT	0.0827
